Compound activity from PubChem.
Mtb betalactam = beta-lactam sensitization of Mtb H37Rv. 0.27% of 330,000 active. M. tuberculosis H37Rv growth with meropenem, percent inhibition. AID 434955. inhibition, % at 25 µM; call rule not given here;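 also: growth measured after seven days incubation then overnight dye step; 0% = bacteria only wells and 100% = bacteria with antibiotic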
FadD28 binding = M. tuberculosis FadD28 bisubstrate binding inhibition; FadD28 bisubstrate probe binding, fluorescence polarization; inhibition, % at 12.5 µM; 0.22% of 360,000 active; AID 588549; in the data active = inhibition above about 8.5%, passing the limit was not always enough; inconclusive = no clear call, values can overlap the other calls
Rv3671c inh = inhibitors of M. tuberculosis serine protease Rv3671c | P9WHR9 | inhibition, % at 5.96 µM | 0.048% of 320,000 active; in the data active = inhibition above about 38%;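 also: extracellular domain of Rv3671c used as enzyme; 0% = enzyme with DMSO and 100% = no enzyme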
UGM FP inh = Mtb UDP-galactopyranose mutase inhibition | inhibition, % at 10 µM | AID 504406 | 0.06% of 320,000 active | P9WIQ1 | purified UGM, fluorescence polarization probe displacement; in the data active = inhibition above about 10%, passing the limit was not always enough; inconclusive = no clear call, values can overlap the other calls
RecA intein inh = inhibitors of M. tuberculosis RecA intein splicing; 0.75% of 290,000 active; AID 2221; inhibition, % (no concentration beside the values); cell-free RecA intein splicing, fluorescence; P9WHJ3; in the data active = inhibition above about 30%; inconclusive = no clear call, values can overlap the other calls;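 also: 0% = vehicle wells and 100% = reference inhibitor control wells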
Mtb hypoxia rep = reduces hypoxia-regulated biosensor signal in M. tuberculosis; AID 1159583; 0.1% of 300,000 active; fluorescence inhibition, % (concentration not given with the values); M. tuberculosis hypoxia-regulated fluorescent reporter, fluorescence; in the data active = fluorescence inhibition mostly above about 23%, no sharp cut-off; inactive = mostly below about 17%
The depositor's hits bear a star; ? = inconclusive; . = no result shown. Rows were chosen to be rich in hits. Some 0.92% of all compounds tested hit in one or more screens of this group.

SMILES	Mtb betalactam	FadD28 binding	Rv3671c inh	UGM FP inh	RecA intein inh	Mtb hypoxia rep
O=C(/C=C/c1cccs1)Nc1scc(-c2ccccc2)c1C(=O)O	.	7	.	.	47*	7
O=C(NN=Cc1ccc([N+](=O)[O-])o1)C(O)c1ccccc1 (stereo not drawn)	.	.	.	.	.	24*
Cc1cc(C(=O)COc2cccc3cccnc23)c(C)n1C	15	-1	-3	16*	-4	6
Cc1cc2nc3c(=O)n(CCc4ccccc4)c(=O)[nH]c3nc2cc1N	-6	-2	-9	17*	-350	-20
O=C1NC(=O)N(Cc2ccc(F)cc2)C(=O)/C1=C\c1ccc([N+](=O)[O-])s1	99	28*	-97	1	10	.
CC(C)CCn1c(=O)c2ccccc2n2c(CCl)nnc12	93	-1	7	1	.	36*
COc1ccc(NC(=O)N(C)C[C@H]2Oc3ccc(NS(=O)(=O)c4cn(C)cn4)cc3C(=O)N([C@H](C)CO)C[C@@H]2C)cc1	.	-1	.	.	.	.
CCOC(=O)c1c(C)oc2c1C(=O)c1ccccc1C2=O	2	0	-52	-2	59*	-9
CCN(CC(=O)Nc1c(F)cccc1F)C(=O)CN1C(=O)c2ccccc2C1=O	-2	-2	5	-2	-2	5
CN(C)c1ccc(/C=C2\C(=O)NC(=O)N(CCc3ccc(F)cc3)C2=O)cc1	0	25*	-31	-1	5	6
Cc1ccc(/C=N/NC(=O)CSc2nc3nc(C)cc(C)n3n2)cc1	-2	-3	-2	-1	1	.
CCCCCCN1N=C(C)C(C(=O)c2ccc(Cl)cc2)C1=O (stereo not drawn)	94	-1	-3	3	5	7
COC1(OC)C(/C=C\c2ccc(C)cc2)C(C#N)(C#N)C1(OC)OC (stereo not drawn)	.	.	.	.	.	-3
CCCCCCCCCCCCCCC[C@@H](O)[C@@H](N)CO	.	48*	.	.	.	.
CCOC(=O)C1=C(C)OC(N)=C(C#N)C1c1ccsc1 (stereo not drawn)	1	1	6	-3	-3	4
O=C(Cc1ccccc1)Nc1ccc(NC(=O)c2ccccc2)nc1	-7	.	-9	0	1	9
Cc1c(C)n(C)c2ccc(C(=O)NCc3cccs3)cc12	6	12*	-22	-2	8	8
CCN(CC(=O)Nc1c(F)cccc1F)C(=O)Cc1ccccc1	-2	9.7*	-1	2	1	15
CCCCn1c(N)c(N(CC)C(=O)CSCc2c(C)noc2C)c(=O)[nH]c1=O	?	-2	6	-1	2	3
Cc1ccc(NC(=O)c2cc(S(=O)(=O)N3CCCCC3)ccc2N2CCOCC2)cc1S(=O)(=O)N(C)C	.	-3	.	.	.	26*
Cc1cccc(OCCC(=O)OC(C)C(=O)Nc2ccc(Cl)cn2)c1 (stereo not drawn)	3	-5	5	-1	4	11
O=C(c1ccc(Cl)cc1)C1CCN(C(=S)Nc2ccccc2)CC1	.	-3	.	.	.	11
CCCCn1c(=O)[nH]c2nc3cc(N)ccc3nc2c1=O	-5	3	9	33*	.	4
CCc1ccc(C2NC(=S)NC3=C2C(=O)N(c2ccccc2OC)C(c2ccc(CC)cc2)N3)cc1 (stereo not drawn)	7	-2	8	-2	11	1
COC(=O)c1ccc(-n2c(C)nc3ccccc3c2=O)cc1	-3	-2	2	0	3	.
SMILES	Mtb betalactam	FadD28 binding	Rv3671c inh	UGM FP inh	RecA intein inh	Mtb hypoxia rep
NS(=O)(=O)c1ccc(NC(=O)Nc2ccc(S(N)(=O)=O)cc2)cc1	7	-1	-10	-1	-2	1
Cc1c(C(=O)N2CCN(S(=O)(=O)c3ccc(F)cc3)CC2)oc2ccccc12	80	-3	8	3	-1	39*
Cc1cccc(OCC(=O)Nc2cccc(C(=O)NCC(C)C)c2)c1	-4	-1	-6	-2	-1	12
Nc1ccc(Nc2ccccc2)c(S(=O)(=O)O)c1	-7	81*	5	-2	2	.
CN(C(=O)CSc1nc2sc3c(c2c(=O)n1C)CCC3)C1CCS(=O)(=O)C1 (stereo not drawn)	4	-1	5	-3	.	0
CN(CC(=O)Nc1ccccc1Br)C(=O)c1cc([N+](=O)[O-])ccc1N1CCOCC1	-7	0	-4	4	0	-10
